Screens from PubChem BioAssay.
Hits are enriched below; roughly 0.24% of the tested compounds scored in any of these assays.
mcGAS lum: mouse cGAS inhibition by luminescence. recombinant cGAS, Kinase-Glo ATP depletion luminescence. inhibition, % at 12.5 µM. hit rate 0.15% among 160,000. AID 1259399;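 also: 0% = negative control wells and 100% = reference inhibitor with no enzyme activity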
hcGAS lum: inhibitors of human cGAS. hit rate 0.081% among 290,000. inhibition, % at 12.5 µM. recombinant h-cGAS, ATP depletion, Kinase-Glo luminescence. Q8N884;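 also: 0% = vehicle reaction and 100% = reaction without DNA for no activity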
NPYLR7 agonist: activates Aedes aegypti NPYLR7 receptor. HEK293T NPYLR7/Galpha15, GCaMP6s calcium fluorescence. activation, % at 10 µM. hit rate 0.15% among 270,000. AID 1259423; in the data active = activation above about 40%;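 also: 0% = vehicle and 100% = reference agonist at the receptor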
* = called active by the depositor; . = no result shown. Rule as the data show it, unless noted: active = inhibition above about 40%; inactive = the rest.

SMILES	mcGAS lum	hcGAS lum	NPYLR7 agonist
CNc1cc(-c2ccc(CN3CCCCC3)cn2)c2cc[nH]c2n1	-6	60*	21
CCN1CCc2c(sc(NC(=O)c3ccc(C(C)=O)cc3)c2-c2nc3ccccc3s2)C1	2	7	20
Oc1cc(OCCN2CCN(Cc3ccc4c(c3)OCO4)CC2)ccc1-c1[nH]ncc1-c1ccccc1	-10	-6	3
Cc1ccc(Cl)cc1-n1c(SCc2nc(C(=O)N3CCN(C/C=C/c4ccccc4)CC3)cs2)nnc1-c1ccco1	-4	-2	16
CCOC(=O)c1c(N)c2c(-c3ccccc3)c(C#N)c(OCC)nc2n1C	.	-1	3
CCOC(=O)N1CCN(c2ccc(/C=C(\C#N)c3nc4ccccc4n3C)o2)CC1	.	-21	342*
COc1ccc(C(C)NS(=O)(=O)c2ccc(Cl)cc2C(F)(F)F)cc1F (configuration not stated)	.	2	107*
N#CC1C(=N)Oc2cc(O)ccc2C1c1ccc(Cl)cc1Cl (configuration not stated)	.	-5	96*
O=c1c(O)c(-c2ccc(O)cc2O)oc2cc(O)cc(O)c12	7	-7	5
CCCc1cc(NC(C)C)n2nc3nc(C)cc(C)c3c2n1	-7	-8	3
COCCn1cc(NC(=O)NCc2ccc(OC)cc2)c2ccccc21	.	-4	13
N#C/C(=C\c1ccc(O)c(O)c1)C(=O)NCCCc1ccccc1	1	9	120*
Cc1cccc(CN2CCN(c3cccc(Cl)c3)C(=O)C2C)c1 (configuration not stated)	-5	-5	-1
O=S(=O)(c1ccccc1)c1cnc2ccccc2c1Nc1ccccc1	-4	-5	3
CCN(CC)CC[n+]1c(C)cc(C=C2Sc3ccccc3N2C)cc1C	.	11	44*
CC(C)N=C(N)N=C(N)Nc1ccc(Cl)cc1	.	-4	6
CCCCCCCCCCCCOS(=O)(=O)O	.	-3	-21
O=C(NC1CSc2c1nc1ccccc1c2C(=O)O)c1ccccc1 (configuration not stated)	.	41*	2
